# High-throughput results deposited in PubChem by National Center for Advancing Translational Sciences (NCATS).
# KinaseGlo FLuc – counter-screen: inhibitors of Kinase-Glo firefly luciferase; 200,000 tested, 0.28% active; Potency, µM (doses to about 38.3 µM), for the others: top-dose activity change, negative = inhibition, actives largely listed as inhibitors; Kinase-Glo luciferase, ATP luminescence, 8 min; AID 1379; further: on the % scale 0 is the no-effect control and ±100 the full control effect; nearly all actives have a fitted effect of over 60% in size
#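 Recombinant Kinase-Glo luciferase, 10 uM ATP (linear range), luciferin; imidazole pH 7.2 / KCl / MgCl2 / Tween / BSA buffer; 8 min RT; luminescence.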
# NPC1 promoter act – activators of NPC1 promoter | Potency, µM (titrated, usually from 9.22 µM), without a hit: at the top dose activation, hits mostly activators | 320,000 tested, 2.4% active | Huh7 NPC1 promoter luciferase reporter, 24 h; further: % of control where 0% means no effect; nearly all actives have a fitted effect of over 60% in size
#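 Luminescence from an NPC1 promoter-driven luciferase reporter in stably transfected Huh7 cells was measured after 24 h compound treatment at 37 °C, followed by 10 min ambient incubation with luciferase detection reagent.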
# Rab9 prom act – activators of Rab9 promoter. Huh7 Rab9 promoter-luciferase reporter, luminescence, 24 h. Potency, µM (top dose mostly 9.22 µM), for inactives: at the highest dose activation, negative = inhibition, hits mostly activators. 320,000 tested, 2.8% active; further: % of control where 0% means no effect; nearly all actives have a fitted effect of over 60% in size
#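 Promoter activation is measured as luciferase luminescence in Huh7 cells stably transfected with a Rab9 promoter–luciferase construct, following 24 h compound exposure at 37 °C and 10 min reagent incubation at ambient temperature.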
# FLuc counter – inhibits or activates purified firefly luciferase, miR-21 counter-screen. Potency, µM (highest dose often 57.5 µM), for the others: at the highest dose activity change, negative = inhibition, usual class: inhibitors. 360,000 tested, 6.9% active. AID 588342. P08659. purified FLuc, Km substrates, luminescence inhibition;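 further: plate controls were vehicle for no effect and reference inhibitor for full effect; nearly all actives have a fitted effect of over 55% in size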
# Target sequence (P08659 whole entry, looked up): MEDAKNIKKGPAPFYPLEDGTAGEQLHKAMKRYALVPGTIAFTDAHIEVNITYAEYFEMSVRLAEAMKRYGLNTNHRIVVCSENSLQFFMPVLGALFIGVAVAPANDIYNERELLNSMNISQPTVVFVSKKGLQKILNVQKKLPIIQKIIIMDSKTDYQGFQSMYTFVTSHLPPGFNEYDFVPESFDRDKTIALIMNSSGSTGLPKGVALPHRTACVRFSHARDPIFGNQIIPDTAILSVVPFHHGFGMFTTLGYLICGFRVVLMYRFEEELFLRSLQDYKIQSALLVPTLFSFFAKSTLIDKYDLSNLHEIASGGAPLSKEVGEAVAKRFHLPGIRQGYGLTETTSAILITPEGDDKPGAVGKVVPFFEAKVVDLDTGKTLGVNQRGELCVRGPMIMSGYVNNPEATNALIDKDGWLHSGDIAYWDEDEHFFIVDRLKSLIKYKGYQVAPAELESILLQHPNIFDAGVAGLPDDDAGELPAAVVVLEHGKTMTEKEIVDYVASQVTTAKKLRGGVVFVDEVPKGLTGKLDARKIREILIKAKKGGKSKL
#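 Purified P. pyralis luciferase, 10 nM final, with Km-level 10 uM D-luciferin and 10 uM ATP in 50 mM Tris acetate pH 7.5, 10 mM Mg acetate, 0.01% Tween-20, 0.05% BSA; 6-point qHTS titration about 60 µM downward; luminescence read.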
# SMN2 splice up – enhancers of SMN2 splice variant expression; HEK293 SMN2-luciferase splicing reporter, luminescence, 30-36 h; 210,000 tested, 2.8% active; Potency, µM (doses to about 46.1 µM), for inactives: top-dose activity change, positive = activation, most hits filed as activators; AID 1458; further: % of control where 0% means no effect; nearly all actives have a fitted effect of over 55% in size
#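 HEK293 cells carry an SMN2 […]–luciferase reporter in which exon 7 inclusion puts luciferase in frame. Cells were plated 10-12 h before compound addition, then incubated 30-36 h at 37C. ONE-Glo luminescence was read; sodium butyrate at 4.5 mM final served as control.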
# * = called active by the depositor; u = inconclusive; x = no result shown; [ ] = dose if it differs, or a comment. Sampled rows, rich in hits. Any-hit rate of the full collection: about 7.3%. The call rests on the fitted dose curve; in most records, active means well fitted curve in the direction sought with a large enough effect; inconclusive means small, poorly fitted or top-dose-only effect, or another doubt; inactive means no such curve, though single readings can be large; an effect the other way counts as inactive or inconclusive. Potency means the concentration at half of the fitted maximal effect.
SMILES,KinaseGlo FLuc,NPC1 promoter act,Rab9 prom act,FLuc counter,SMN2 splice up
O=C(Cc1cn2ccsc2n1)OCc1ccccc1,-2%,8%,15%,-28%,23%
O=C(N/N=C/c1ccco1)c1ccc2nc[nH]c2c1,x,-1%,-4%,-5%,x
Cc1cc(C)c(C(=O)COC(=O)Cn2c(C)csc2=O)cc1C,x,6%,-1%,17µM*,x
C=C[C@]1(C)C[C@H](OC(=O)CO)[C@]2(C)C3C(=O)CC[C@]3(CC[C@H]2C)[C@H](C)[C@H]1O (stereo not given in full),1%[7.66 µM],x,x,x,1%[9.22 µM]
CCc1ccccc1NC(=O)Cn1c(=O)n(Cc2ccc(OC)cc2)c(=O)c2oc3ccccc3c21,x,x,x,1%,x
O=C(Cn1c(=O)n(Cc2ccco2)c(=O)c2oc3ccccc3c21)Nc1ccc(F)cc1F,x,x,x,5%,x
CCc1noc(C)c1C(=O)Nc1nc(-c2ccc(OC)c(OC)c2)cs1,x,-4%,-7%,-13%,x
CN1CCSc2ccc(C(=O)NCc3ccccc3F)cc21,x,29%,u,u,x
Cc1ccc(C(=O)NCC(c2cccnc2)N2CCc3ccccc3C2)cc1C (stereo not given),x,x,x,2.7µM*,x
COc1cccc(NC(=O)Nc2nnc(N3C(C)CCCC3C)s2)c1 (stereo not given),x,29%,23%,21µM*,x
O=c1c2c(nc3cc(-c4ccccc4Cl)[nH]n13)CCS2,-20%,u,3.5µM*,8.5µM*,16µM*
COc1ccc(-n2c(SCC(=O)O)nc3sc4c(c3c2=O)CCCC4)cc1,x,1%,-2%,0%,x
CN=c1scc(-c2cccs2)n1/N=C/c1ccc(O)c(O)c1O,-26%,u,0.79µM*,1.7µM*,13µM*
O=C(/C=C/c1ccc(F)cc1)c1cc(Br)ccc1O,x,12%,10%,u,x
COc1cc(OC)c(OC)cc1/C=C1\Oc2cc(OS(C)(=O)=O)ccc2C1=O,x,2%,-5%,-5%,x
Cc1ccc(CSc2nc3ncccc3[nH]2)cc1,u,0.56µM*,0.79µM*,2.4µM*,1.8µM*
Cc1ccc(-c2nc3ccccc3c(=O)o2)cc1,x,u,3.2µM*,4.3µM*,x
CC1CC1c1ccc(/C=C(\C#N)C(=O)Nc2ccccc2Cl)o1 (stereo not given),-1%,16%,22%,19µM*,u
Cc1ccn2c(Nc3ccc4c(c3)OCO4)c(-c3ccc(N(C)C)cc3)nc2c1,x,x,x,u,16µM*
Cc1ccc(CN(C(=O)COc2c(C)cccc2C)C2CCS(=O)(=O)C2)o1 (stereo not given),x,x,x,2%,5%
O=C(O)c1ccccc1NS(=O)(=O)c1cccc(-n2sc3ccccc3c2=O)c1,x,1%,0%,11µM*,x
COc1ccc(NC(=O)c2ccccc2NC(=O)c2cccs2)cc1,x,16%,22%,15µM*,x
COc1cccc(NC(=O)C2=COCCO2)c1,x,u,3.2µM*,u,x
Cc1cc(C)cc(NC2=C(N)C(=O)c3ccccc3C2=O)c1,x,u,u,15µM*,x
CC(C)C(=O)N1c2nc(-c3ccco3)nn2C2(CCCCC2)[C@@H]2CCCC[C@@H]21,x,x,x,-7%,x
SMILES,KinaseGlo FLuc,NPC1 promoter act,Rab9 prom act,FLuc counter,SMN2 splice up
Cc1ncsc1C(=O)Nc1nc2c(s1)CC(C)CC2 (stereo not given),u,1.8µM*,u,2.1µM*,13µM*
CNC(=O)c1cc(C(=O)c2ccc(C(F)(F)F)cc2)c[nH]1,x,20%,19%,u,x
Cc1ccc(-c2nn(-c3ccccc3)cc2CN(C)C(=O)CCC(=O)O)cc1C,-1%,-2%,-3%,19µM*,5%
COCCCNC(=O)CCCn1c(SCC(=O)c2ccc(Br)cc2)nc2c(sc3ccccc32)c1=O,x,x,x,-18%,7%
CCOc1oc(-c2ccc(OC)cc2)nc1C(F)(F)F,3%,0%,0%,-15%,-2%
CN(C)c1ccc(NC(=O)Nc2cccc3ccccc23)cc1,3%,28%,u,2.7µM*,12%
O=C(Nc1cccc(O)c1)C(=O)Nc1ccccn1,4.5µM*,u,3.5µM*,1.5µM*,10µM*
CCn1c(C)nnc1SCC(=O)Nc1cccc(Cl)c1,x,1%,3%,-1%,x
Nc1c(C(=O)NC2CCCC2)sc2nc(-c3cccs3)ccc12,1%,14%,13%,-19%,20%
Cc1ccc(O)c(-c2cc(-c3cccc(F)c3)n[nH]2)c1,-4%,-3%,-9%,u,u
C=CCn1c(/N=C/c2ccc(N(C)C)cc2)nc2ccccc21,x,0%,9%,0.13µM*,x
CCn1c(C)nc2cc(C(=O)N/N=C/c3ccc(OC)cc3)ccc21,-5%,-1%,-4%,u,-6%
COC(=O)C1C(=O)c2c([nH]c(C(=O)OCC3CCCO3)c2C)CC1C (stereo not given),3%,27%,u,8.5µM*,u
Nc1c(C(=O)c2ccccc2)oc2ccc([N+](=O)[O-])cc12,x,3.5µM*,3.5µM*,u,x
COc1ccccc1/C=N/NC(=O)c1cccc(NC(=O)c2ccccc2C)c1,x,-3%,1%,15µM*,x
O=C1CCCN1CCCNCC(O)c1ccccc1 (stereo not given),x,0%,-4%,-2%,x
Cc1ccc(C2N3CC4(C)CN2CC(c2ccccc2)(C3)C4=O)cc1 (stereo not given),x,x,x,5%,5%
Cc1cccc(NC(=S)NNC(=O)c2csc(C)c2)c1,-2%,14%,u,8.5µM*,x
c1ccc(CCCNc2nnnc3ccccc23)cc1,-3%[7.66 µM],x,x,x,-16%[9.22 µM]
CCn1c(SCC(=O)c2cc(C)n(-c3ccc(C(=O)OC)cc3)c2C)nnc1-c1cccnc1,-5%,-1%,-4%,15µM*,-7%
COc1ccc(-c2cc3c(=O)n(CC(=O)NCCCN4CCC(Cc5ccccc5)CC4)ncn3n2)cc1,x,u,u,4.8µM*,x
CC1=NC(=O)C(N=Nc2cccc(C(=O)O)c2)N1c1ccccc1 (stereo not given),-4%,u,1.3µM*,0.43µM*,0.5µM*
O=C1CCCc2nc(N3CCc4ccccc43)ncc21,u,3.2µM*,1.6µM*,2.7µM*,13µM*
COc1cccc(/C=C/C(=O)OCC(=O)NCc2ccco2)c1OC,1%,1%,1%,-15%,19%
Cc1nc2c(-c3ccccc3)c(C)nn2c(C)c1CCC(=O)Nc1ccccc1F,x,x,x,-7%,7%
Cc1ccc(/C(N)=N/OC(=O)c2cc(-c3ccccc3)nc3ccccc23)cc1,-3%,0%,-1%,13µM*,7%
CCCOc1ccccc1-c1nc2c([nH]1)c(=O)[nH]c(=O)n2C,2%,-1%,-1%,7%,28µM*
